Shiga inhibitor: A qHTS for Small Molecule Inhibitors of Shiga Toxin. 290,000 tested, 9.2% active. inhibition, % at 38.7 µM. Vero cells, Shiga toxin protein synthesis inhibition reporter; in the data active = inhibition mostly above about 28%, no sharp cut-off; inactive = mostly below about 43%; also: 0% is about no effect
Cycloheximide cs: Cycloheximide Counterscreen for Small Molecule Inhibitors of Shiga Toxin. cell reporter, cycloheximide protein synthesis inhibition counterscreen. max response, %. 300,000 tested, 12% active; in the data active = max response mostly above about 13%, no sharp cut-off; inactive = mostly below about 14%; also: read at 38.3 µM for the half of the compounds with a filed dose; 0% is about no effect
FBPA Giardia inh: qHTS Assay for Inhibitors of Fructose-1,6-bisphosphate Aldolase from Giardia Lamblia; A8B2U2; purified Giardia FBPA; Potency, µM (highest dose often 59.6 µM), for inactives: at the highest dose activity, negative = inhibition, most hits filed as inhibitors; 290,000 tested, 0.71% active; AID 2451, 2010; also: potency is read from the fitted curve at half-maximal effect; % is scaled to controls: 0 for no effect and ±100 for the full control effect; nearly all actives have a fitted effect of over 55% in size
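40 nM FBPA preincubated 10 min at RT with compound (up to 57.5 uM final), then substrate plus GAPDH/TPI/NAD/arsenate coupling and diaphorase/resazurin added. Fluorescence read after 20 min at RT, 525/598 nm.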
LmPK inh: qHTS Assay for Inhibitors of Leishmania Mexicana Pyruvate Kinase (LmPK) | AID 1721, 2009 | Q27686 | 290,000 tested, 0.37% active | purified LmPK, Kinase-Glo ATP luminescence, 1 h | Potency, µM (top dose mostly 57.5 µM), for inactives: at the highest dose activity change, negative = inhibition, most hits filed as inhibitors; also: potency is read from the fitted curve at half-maximal effect; % is scaled to controls: 0 for no effect and ±100 for the full control effect
Target sequence (Q27686 whole entry, looked up): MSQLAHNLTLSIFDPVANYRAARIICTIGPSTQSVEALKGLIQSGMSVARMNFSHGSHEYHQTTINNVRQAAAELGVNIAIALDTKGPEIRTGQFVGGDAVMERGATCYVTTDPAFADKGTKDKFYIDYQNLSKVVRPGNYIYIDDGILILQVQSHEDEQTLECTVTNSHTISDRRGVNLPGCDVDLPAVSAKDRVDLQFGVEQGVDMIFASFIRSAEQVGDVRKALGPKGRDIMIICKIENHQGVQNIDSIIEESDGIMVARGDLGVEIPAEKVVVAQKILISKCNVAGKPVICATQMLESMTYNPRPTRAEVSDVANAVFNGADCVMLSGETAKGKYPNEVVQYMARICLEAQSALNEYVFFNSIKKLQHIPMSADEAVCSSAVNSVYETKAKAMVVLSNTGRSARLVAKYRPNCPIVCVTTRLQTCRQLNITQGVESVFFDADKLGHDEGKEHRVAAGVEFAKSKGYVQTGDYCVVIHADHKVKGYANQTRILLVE
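In 50 mM imidazole pH 7.2 with 7 mM MgCl2, LmPK (0.1 nM) turned over PEP (0.5 mM) and ADP (0.1 mM) for 1 h at room temperature. Luciferase read-out of ATP.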
Tb PYK inh: qHTS of Trypanosoma Brucei Inhibitors. pyruvate kinase (Trypanosoma brucei), Q57TT1. AID 624173, 2012. 410,000 tested, 0.12% active. TbPYK enzyme, Kinase-Glo Plus ATP luminescence, 45 min. Potency, µM (titrated, usually from 76.8 µM), inactives show top-dose activity, negative = inhibition, actives largely listed as inhibitors; also: potency is read from the fitted curve at half-maximal effect; % is scaled to controls: 0 for no effect and ±100 for the full control effect; nearly all actives have a fitted effect of over 50% in size
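Screened from lowest to highest concentration, compounds were pinned into TbPYK/substrate mixtures, and ADP (130 uM final) was added. Plates sat at room temperature for 45 min prior to Kinase-Glo Plus detection by luminescence.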
Sm TGR inh: qHTS Assay for the Inhibitors of Schistosoma Mansoni Peroxiredoxins; 360,000 tested, 3% active; purified TGR, DTNB reduction, TNB absorbance 405 nm; Potency, µM (series often up to 114 µM), for the others: top-dose activity change, negative = inhibition, most hits filed as inhibitors; Schistosoma mansoni thioredoxin glutathione reductase (TGR), Q962Y6; also: potency is read from the fitted curve at half-maximal effect; % is scaled to controls: 0 for no effect and ±100 for the full control effect; nearly all actives have a fitted effect of over 60% in size
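Kinetic colorimetric format: TGR-catalysed, NADPH-driven DTNB reduction monitored via TNB absorbance. Enzyme dispensed at 20 nM; compound exposure 15 min at room temperature before reaction start.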
The depositor's hits bear a star; ! = not confirmed by another sample; [ ] = remark or other dose. Only a selection was taken, and hits are over-represented in it overall. Unless noted, calls follow the shape of the dose curve; as a rule, active = well fitted curve in the direction sought with a large enough effect; inconclusive = small, poorly fitted or top-dose-only effect, or another doubt; inactive = no such curve, though single readings can be large; an effect the other way counts as inactive or inconclusive.

Results for O=C(Nc1ccccc1F)c1ccc(C(=O)c2ccccc2)cc1 ?
Shiga inhibitor: 75*; Cycloheximide cs: 29*; LmPK inh: 4%; Tb PYK inh: -1%; Sm TGR inh: 15%

Results for O=C(NC1CC1)c1cccc(Nc2ccc(-c3ccc4c(c3)OCCO4)nn2)c1 ?
Shiga inhibitor: 55*; Cycloheximide cs: 31*; FBPA Giardia inh: -14%; LmPK inh: -15%; Tb PYK inh: -11%; Sm TGR inh: -9%

Results for CCCOc1ccc(C(=O)Nc2ccc3c(c2)OCCO3)cc1 ?
Shiga inhibitor: 73*; Cycloheximide cs: 36*; FBPA Giardia inh: -5%; LmPK inh: 0%; Tb PYK inh: 12%; Sm TGR inh: 1%

How did COc1cccc(N2CCN(C(=O)c3ccc(C)c(NC(=O)c4nsc5ccccc45)c3)CC2)c1 do in these assays?
Tb PYK inh: -7%; Sm TGR inh: 6%

How did CCc1ccc(NS(=O)(=O)c2ccc3[nH]cc(C(=O)NCC4CCCO4)c(=O)c3c2)cc1 (configuration not stated) do in these assays?
Shiga inhibitor: 128; Cycloheximide cs: 27*; FBPA Giardia inh: -5%; LmPK inh: 5%; Tb PYK inh: -2%; Sm TGR inh: -3%

Results for Cc1csc(NC(=O)/C=C/c2ccc3c(c2)OCO3)n1 ?
Shiga inhibitor: 91*; Cycloheximide cs: 74*; FBPA Giardia inh: -1%; LmPK inh: 0%; Tb PYK inh: -13%; Sm TGR inh: 3%

What do the screens show for `O=C(C[n+]1ccc(C(=O)N/N=C/c2ccc(OCc3ccccc3)cc2)cc1)c1ccccc1`?
Shiga inhibitor: 62*; Cycloheximide cs: 54*; FBPA Giardia inh: 1%; LmPK inh: -4%; Tb PYK inh: 4%; Sm TGR inh: -4%

Results for COc1cccc(NC(=O)c2ccc3c(c2)OCCO3)c1 ?
Shiga inhibitor: 23; Cycloheximide cs: 15; FBPA Giardia inh: -1%; LmPK inh: 25µM*; Tb PYK inh: -17%; Sm TGR inh: 9%

How did Cc1c(CCC(=O)NCc2ccc(F)cc2)c(=O)oc2cc(O)ccc12 do in these assays?
Tb PYK inh: 3%; Sm TGR inh: 4%

Results for O=C(O)c1cccc(NC(=S)N/N=C/c2cccc(O)c2)c1 ?
Shiga inhibitor: 21; Cycloheximide cs: 14; FBPA Giardia inh: 20%; LmPK inh: -7%; Tb PYK inh: -6%; Sm TGR inh: 1%

How did O=C(Nc1nc2c(Cl)cccc2s1)c1ccc([N+](=O)[O-])o1 do in these assays?
Cycloheximide cs: 2; FBPA Giardia inh: -4%; LmPK inh: -3%; Tb PYK inh: -1%; Sm TGR inh: -15%

How did CCc1ccccc1NC(=O)/C(=C/c1ccco1)c1ccccc1 do in these assays?
Shiga inhibitor: -4; Cycloheximide cs: 8; FBPA Giardia inh: -13%; LmPK inh: 3%; Tb PYK inh: -6%; Sm TGR inh: 35µM*

How did CCOc1ccc(C(=O)n2cc(C(=O)OC)c3ccccc32)cc1 do in these assays?
Shiga inhibitor: 16; Cycloheximide cs: -3; FBPA Giardia inh: 3%; LmPK inh: -5%; Tb PYK inh: 0%; Sm TGR inh: 5%

What do the screens show for `O=C(Oc1ccc(OC(=O)N2CCCCC2)cc1)c1ccccc1`?
Shiga inhibitor: 30; Cycloheximide cs: 15; FBPA Giardia inh: 0%; LmPK inh: -13%; Tb PYK inh: 2%; Sm TGR inh: -10%

How did CC(C)OC(=O)c1cc(NC(=O)C2C3C=CC(O3)C2C(=O)O)cc(C(=O)OC(C)C)c1 (configuration not stated) do in these assays?
Shiga inhibitor: -7; Cycloheximide cs: 4; FBPA Giardia inh: 4%; LmPK inh: -1%; Tb PYK inh: 9%; Sm TGR inh: -22%

How did O=C1NC(=S)NC(=O)C1=Cc1ccc(OCC(=O)N2CCCC2)cc1 do in these assays?
Shiga inhibitor: -10; Cycloheximide cs: 11; LmPK inh: 10%; Tb PYK inh: inconclusive; Sm TGR inh: 10µM*

What do the screens show for `Cc1cc(C)nc(Nc2ccc(N3CCCC3)cc2)n1`?
Shiga inhibitor: 90*; Cycloheximide cs: 30*; FBPA Giardia inh: -28%; LmPK inh: -10%; Tb PYK inh: -20%; Sm TGR inh: inconclusive

How did CC1CCc2nc(NC(=O)C3CCCO3)sc2C1 (configuration not stated) do in these assays?
Shiga inhibitor: 55*; Cycloheximide cs: 24*; FBPA Giardia inh: inconclusive; LmPK inh: -11%; Tb PYK inh: -7%; Sm TGR inh: inconclusive

How did Cc1nn(-c2cccc(Cl)c2)c2nc(-c3ccco3)cc(C(=O)O)c12 do in these assays?
Shiga inhibitor: -19; Cycloheximide cs: -3; FBPA Giardia inh: inconclusive; LmPK inh: 6%; Tb PYK inh: 0%; Sm TGR inh: 16µM*

What do the screens show for `CCc1ccc(CN(C(=O)c2oc3ccccc3c2C)C2CCS(=O)(=O)C2)cc1` (configuration not stated)?
Shiga inhibitor: -3; Cycloheximide cs: -2; FBPA Giardia inh: -1%; LmPK inh: -3%; Tb PYK inh: -12%; Sm TGR inh: -2%

Results for CCC(C)(C)c1ccc(Oc2ccc(N)cc2)cc1 ?
Shiga inhibitor: -32; Cycloheximide cs: -6; FBPA Giardia inh: -1%; LmPK inh: -1%; Tb PYK inh: -15%; Sm TGR inh: 3%

What do the screens show for `Cc1nc2cc(N3CCN(C)CC3)c(NC(=O)Cc3ccccc3)cc2c(=O)n1Cc1ccccc1`?
Shiga inhibitor: 55*; Cycloheximide cs: 90*; FBPA Giardia inh: -1%; LmPK inh: 1%; Tb PYK inh: -10%; Sm TGR inh: 1%

What do the screens show for `On1onc2c3cc(-c4ccccc4)nc3ccc21`?
Shiga inhibitor: 128*; Cycloheximide cs: 69*; FBPA Giardia inh: -27%; LmPK inh: -4%; Tb PYK inh: -2%; Sm TGR inh: 2%

Results for COCCCNc1nc(CC(C)C)nc2c1nnn2Cc1ccccc1 ?
Cycloheximide cs: -1; FBPA Giardia inh: 7%; LmPK inh: -3%; Tb PYK inh: 1%; Sm TGR inh: 2%

What do the screens show for `O=C(Nc1ccc2nc(N3CCOCC3)sc2c1)c1cc2ccccc2o1`?
Tb PYK inh: -2%

Results for COc1ccc(-c2nnc(SCc3nc4ccccc4s3)n2C(C)C)cc1 ?
Shiga inhibitor: 86*; Cycloheximide cs: 28*; FBPA Giardia inh: -3%; LmPK inh: -10%; Tb PYK inh: -14%; Sm TGR inh: 0%

Results for CS(=O)(=O)c1cccc(C(=O)OCC(=O)Nc2ccc3c(c2)OCO3)c1 ?
Tb PYK inh: -6%; Sm TGR inh: 1%

How did O=C(COc1ccc2cc(Br)ccc2c1)N1CCCC1 do in these assays?
Shiga inhibitor: -16; Cycloheximide cs: 1; LmPK inh: -6%; Tb PYK inh: -2%; Sm TGR inh: 0%

From PubChem
